Screens as filed in PubChem.
VP16 counter: VP16 counterscreen qHTS for inhibitors of ROR gamma transcriptional activity; 3.5% of 310,000 active; Drosophila S2 Gal4-VP16 UAS-luciferase, luminescence, 20 h; Potency, µM (series often up to 53.6 µM), actives largely listed as inhibitors;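 note: Gal4-VP16 expression switched on by copper sulfate through the metallothionein promoter; nearly all actives have a fitted effect of over 50% in size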
S2 tox: Viability Counterscreen for Primary qHTS for Inhibitors of ATXN expression. S2 cells (HEK-293 line with an ATXN2-luciferase reporter) viability, CellTiter-Fluor protease fluorescence, 24 h. Potency, µM (series often up to 56.7 µM), most hits filed as cytotoxic. 0.49% of 400,000 active. AID 651635, 2014; note: nearly all actives have a fitted effect of over 40% in size
RORgamma inh: qHTS for inhibitors of ROR gamma transcriptional activity; 5.4% of 310,000 active; Potency, µM (doses to about 53.6 µM), most hits filed as inhibitors; Drosophila S2 Gal4-RORgamma UAS-luciferase reporter, 20 h; AID 2551, 2010; note: nearly all actives have a fitted effect of over 60% in size
Target sequence (P51450 whole entry, looked up, the tested form may be a part): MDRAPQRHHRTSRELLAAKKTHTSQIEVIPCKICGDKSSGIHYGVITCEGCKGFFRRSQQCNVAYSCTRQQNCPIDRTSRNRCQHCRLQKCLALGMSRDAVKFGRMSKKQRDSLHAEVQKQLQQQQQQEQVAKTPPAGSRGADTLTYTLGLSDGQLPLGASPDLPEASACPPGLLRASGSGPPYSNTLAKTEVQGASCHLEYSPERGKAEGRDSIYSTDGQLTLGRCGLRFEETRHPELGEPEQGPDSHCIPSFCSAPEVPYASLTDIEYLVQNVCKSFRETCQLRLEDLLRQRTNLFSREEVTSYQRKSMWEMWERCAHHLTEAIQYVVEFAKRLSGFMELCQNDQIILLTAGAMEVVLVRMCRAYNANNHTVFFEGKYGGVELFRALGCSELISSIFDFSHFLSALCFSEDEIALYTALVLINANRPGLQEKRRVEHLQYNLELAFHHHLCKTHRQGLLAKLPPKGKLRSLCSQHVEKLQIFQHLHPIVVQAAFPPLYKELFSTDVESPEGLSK
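Stable Schneider cell line, Gal4 DNA-binding domain fused to ROR gamma, UAS-luciferase. Cmpd 1 hr RT → CuSO4 700 uM final → 20 hr RT → luciferase reagent 10 min → luminescence.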
TGFb inhibitor: qHTS for Inhibitors of TGF-b; HepG2 CAGA-GFP TGF-b/SMAD3 reporter, GFP fluorescence, 18 h; TGF-beta stimulated, 500 pg/mL final; Potency, µM (series often up to 46.1 µM), actives largely listed as inhibitors; 1.2% of 410,000 active; AID 588855, 2011; note: nearly all actives have a fitted effect of over 65% in size
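HEPG2 CAGA-GFP cells (1000/well, DMEM with 1% FBS) were pre-incubated 2 h at 37 degrees C, given compound by pin tool, then stimulated with TGF-beta at 500 pg/mL final for 18 h before per-cell GFP fluorescence imaging.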
ATXN2 expr inh: Primary qHTS for Inhibitors of ATXN expression; HEK-293 ATXN2-luciferase reporter, luminescence, 24 h; Potency, µM (doses to about 57 µM), actives largely listed as inhibitors; 0.72% of 360,000 active; AID 1745845, 2022; note: nearly all actives have a fitted effect of over 55% in size
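ATXN2-luciferase reporter cells (luciferase flanked by upstream and downstream ATXN2 gene portions) were treated 24 h at 37 °C with compounds at up to 57 uM. SteadyGlo luminescence gave expression; GF-AFC fluorescence gave viability.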
HepG2 tox: qHTS for Inhibitors of TGF-b: Cytotox Counterscreen. HepG2 CAGA-GFP viability, ATP luminescence, 18 h. 0.76% of 410,000 active. Potency, µM (highest dose often 46.1 µM), most hits filed as cytotoxic
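HepG2 CAGA-GFP cells (1000/well, DMEM with 1% FBS) received compound, then TGF-beta at 500 pg/mL final, and were incubated 18 hours at 37 degrees C. Viability was read by CellTiter-Glo luminescence. Media-only wells were set as complete cell-killing and DMSO as no toxicity.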
Hits are given with their value; ! = not confirmed by another sample; [ ] = dose if it differs, or a comment. Only some compounds are listed: those with a hit (about 6.3% of all), similar ones and a draw of the others. Calls come from the whole dose curve; as a rule, active = well fitted curve in the direction sought with a large enough effect; inconclusive = small, poorly fitted or top-dose-only effect, or another doubt; inactive = no such curve, though single readings can be large; an effect the other way counts as inactive or inconclusive.

Results for CCN1CCCC(Sc2nc3c([nH]2)c(=S)n(C)c(=O)n3C)C1 (stereo not drawn) ?
VP16 counter: 6.31µM; S2 tox: inconclusive; RORgamma inh: 3.98µM; TGFb inhibitor: inconclusive; HepG2 tox: inactive

Results for COc1ccc(-c2csc(Nc3ncccc3C)n2)cc1OC ?
VP16 counter: inactive; S2 tox: inactive; RORgamma inh: 3.5µM; TGFb inhibitor: inactive; ATXN2 expr inh: inactive; HepG2 tox: inactive

How did Cc1ccc(C2=Nc3ccccc3N=C(C(Cl)Cl)C2)cc1 do in these assays?
VP16 counter: inconclusive; S2 tox: inactive; RORgamma inh: 11.2µM; TGFb inhibitor: inactive; ATXN2 expr inh: inactive; HepG2 tox: inactive

How did Cc1nc(N/N=C/c2ccc(O)cc2)c2cnn(-c3ccccc3)c2n1 do in these assays?
VP16 counter: inactive; S2 tox: inconclusive; RORgamma inh: inactive; TGFb inhibitor: inactive; ATXN2 expr inh: inactive; HepG2 tox: 15.8µM

What do the screens show for `Cc1cc(N2CCCCC2)nc2ccc(NC(=O)/C=C/c3ccc(OCCC(C)C)cc3)cc12`?
S2 tox: inactive; TGFb inhibitor: inactive; ATXN2 expr inh: inactive; HepG2 tox: inactive

How did Nc1c(N2CCCC2)cc(Cl)c2nonc12 do in these assays?
VP16 counter: inconclusive; S2 tox: inactive; RORgamma inh: inconclusive; TGFb inhibitor: 10µM; ATXN2 expr inh: inactive; HepG2 tox: inactive

Results for Cc1c(Cl)cccc1NC(=S)NCc1ccccc1 ?
S2 tox: inactive; TGFb inhibitor: inactive; ATXN2 expr inh: inactive; HepG2 tox: inactive

How did Cc1ccc(-n2c(SCc3ccccc3F)nc3[nH]ncc3c2=O)cc1C do in these assays?
S2 tox: inconclusive; TGFb inhibitor: inconclusive; ATXN2 expr inh: inconclusive; HepG2 tox: inactive

What do the screens show for `OC1(c2cccnc2)CCN(Cc2ccc3c(c2)CN(Cc2cc(F)cc(F)c2)CCO3)CC1`?
S2 tox: inactive

Results for COc1cc(-c2cnc3ccccc3c2)cc2c1OCCN(C(=O)CCn1nc(C)cc1C)C2 ?
S2 tox: inactive

What do the screens show for `C[C@@H]1CCC2[C@](C)(CO)[C@@H](O)CC[C@]2(C)[C@]12CCC(CO)(CCO)O2` (stereo partly drawn)?
VP16 counter: inactive; RORgamma inh: inactive

Results for CN1/C(=C/C=N/NC(=O)c2ccc([N+](=O)[O-])cc2)C(C)(C)c2ccccc21 ?
VP16 counter: 2.2µM; S2 tox: inactive; RORgamma inh: 1.8µM; TGFb inhibitor: inactive; ATXN2 expr inh: inactive; HepG2 tox: inactive

Results for CN1CCN(C(c2ccc(C(F)(F)F)cc2)c2ccc3cccnc3c2O)CC1 (stereo not drawn) ?
VP16 counter: 1.6µM; S2 tox: inconclusive; RORgamma inh: 3.2µM; TGFb inhibitor: inconclusive; ATXN2 expr inh: 7.9µM; HepG2 tox: inactive

How did COCCn1c(=O)[nH]c2cc(C(=O)N3CCN(c4ccccc4OC)CC3)ccc2c1=O do in these assays?
VP16 counter: inactive; S2 tox: inactive; RORgamma inh: inactive; TGFb inhibitor: inactive; ATXN2 expr inh: inactive; HepG2 tox: inactive

Results for CN1CCN(C2=C(Cl)C(=O)N(C3CCCCC3)C2=O)CC1 ?
VP16 counter: inactive; S2 tox: inactive; RORgamma inh: inactive; TGFb inhibitor: 13µM; ATXN2 expr inh: inactive; HepG2 tox: inactive

What do the screens show for `COc1ccc(C2/C=C\CN(S(=O)(=O)c3ccc(C)cc3)C(Cc3ccccc3)C(=O)N2Cc2ccc(F)cc2)cc1` (stereo not drawn)?
VP16 counter: inactive; RORgamma inh: 10µM; TGFb inhibitor: inactive; HepG2 tox: inactive

What do the screens show for `Fc1ccc(NC(=S)NCCc2ccccc2)c(F)c1F`?
VP16 counter: inactive; S2 tox: inactive; RORgamma inh: inactive; TGFb inhibitor: inconclusive; ATXN2 expr inh: inactive; HepG2 tox: inactive

Results for CCC1=NN2C(=N)/C(=C\c3cccn3-c3ccc(Cl)cc3)C(=O)N=C2S1 ?
VP16 counter: inactive; S2 tox: inactive; RORgamma inh: inconclusive; TGFb inhibitor: inactive; ATXN2 expr inh: inactive; HepG2 tox: inactive

What do the screens show for `C[C@H](CO)N1C[C@H](C)[C@@H](CN(C)Cc2ccc(-c3ccccc3)cc2)Oc2c(NS(=O)(=O)c3cn(C)cn3)cccc2C1=O`?
S2 tox: inactive; TGFb inhibitor: 3.16µM; ATXN2 expr inh: inactive; HepG2 tox: inactive

How did CC1(C(=O)NCc2ccc(F)cc2)Oc2ccccc2NC1=O (stereo not drawn) do in these assays?
VP16 counter: 0.32µM; S2 tox: inactive; RORgamma inh: inactive; TGFb inhibitor: inactive; ATXN2 expr inh: inactive; HepG2 tox: inactive

How did O=C1CSC(=S)N1c1cccc(Cl)c1 do in these assays?
VP16 counter: inactive; S2 tox: inactive; RORgamma inh: inactive; TGFb inhibitor: inconclusive; ATXN2 expr inh: inconclusive; HepG2 tox: inactive

Results for CC(=O)c1sc(NC(=O)CCCc2nc3ccccc3c(=O)[nH]2)nc1-c1ccccc1 ?
S2 tox: inactive; TGFb inhibitor: 20µM; HepG2 tox: 11.2µM

Results for O=C1N/C(=N\N=C\c2cccs2)SC1Cc1ccc(Cl)cc1Cl (stereo not drawn) ?
VP16 counter: 0.25µM; S2 tox: inconclusive; RORgamma inh: 0.35µM; TGFb inhibitor: inactive; ATXN2 expr inh: inactive; HepG2 tox: inactive

How did Cc1cc(Cn2nc(C(=O)NCc3cccc(Br)c3)cc2-c2ccccc2)on1 do in these assays?
S2 tox: inactive; TGFb inhibitor: inconclusive; ATXN2 expr inh: inactive; HepG2 tox: inactive

How did CC(=O)n1cc(/C=N/NC(=O)c2ccc([N+](=O)[O-])cc2)c2ccccc21 do in these assays?
VP16 counter: inconclusive; S2 tox: inconclusive; RORgamma inh: 3.5µM; TGFb inhibitor: inactive; HepG2 tox: inactive

Results for CCOc1ccc(/C=C2\NC(=S)NC2=O)cc1 ?
VP16 counter: inconclusive; S2 tox: inactive; RORgamma inh: inconclusive; TGFb inhibitor: inactive; ATXN2 expr inh: inactive; HepG2 tox: inactive

Results for CCCCn1c(=S)[nH]c2cc(S(=O)(=O)N3CCOCC3)ccc21 ?
S2 tox: inactive; TGFb inhibitor: inactive; ATXN2 expr inh: inactive; HepG2 tox: inactive

Results for CCn1c(/C=C/c2cc[n+](C)cc2)nc2ccccc21 ?
VP16 counter: inactive; RORgamma inh: inactive; TGFb inhibitor: inactive; ATXN2 expr inh: inactive; HepG2 tox: inactive

How did O=C1C(NS(=O)(=O)c2cccs2)=C(N2CCOCC2)C(=O)c2ccccc21 do in these assays?
VP16 counter: inactive; S2 tox: inactive; RORgamma inh: inactive; TGFb inhibitor: inconclusive; ATXN2 expr inh: inactive; HepG2 tox: inactive

What do the screens show for `Brc1ccc(-c2ccc(/C=N/Nc3nncc(-c4ccccc4)n3)o2)cc1`?
VP16 counter: 1.3µM; S2 tox: inactive; RORgamma inh: 0.89µM; TGFb inhibitor: inactive; ATXN2 expr inh: inactive; HepG2 tox: inactive
